This is a sample that favours compounds with a hit; in the whole collection about 27% have one here.
CYP2C19 inhib – human CYP2C19 inhibition | CYP2C19 Supersomes, luciferin-H EGE luminescence, 30 min | AID 778 | 21% of 96,000 active | P33261 | inhibition, % at 5 µM;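 active = CYP2C19 inhibition above a set limit at 5 µM in the primary screen, cut at about 50% in these data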;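 also: plate controls were negative control wells for no effect and 2.5 mM tranylcypromine positive control for full effect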
EphB4 ephrin blk – antagonists of human EphB4-ephrin-B2 interaction | P54760 | EphB4 LBD / TNYL-RAW-Alexa532 peptide, fluorescence polarization | inhibition, % at 7 µM | 0.15% of 97,000 active;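 active = inhibition above the screen-wide mean inhibition plus 3 SD, cut at about 15% in these data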;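 also: 0% = DMSO wells and 100% = excess unlabeled TNYL-RAW peptide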
CYP2C19 act – cytochrome P450 2C19 (human) activation. P33261. 96,000 tested, under 10 active. recombinant CYP2C19, luciferin-H EGE luminescence; hits give high values; 0 = fully inhibited enzyme, 1 = untreated enzyme. activation factor at 5 µM;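 active = activation factor of at least 2 at 5 µM in the primary screen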;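 also: 0 = wells with 2.5 mM tranylcypromine and 1 = vehicle-only wells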
CYP2C9 act – activators of human CYP2C9; activation factor at 5 µM; recombinant CYP2C9, luciferin-H conversion, luminescence; hits give high values; factor 1 = untreated enzyme, 0 = blocked; P11712; AID 1024; 1.4% of 96,000 active;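 active = activation factor of 2 or more for CYP2C9 at a 5 µM dose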;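 also: 0 = sulfaphenazole-blocked wells and 1 = vehicle-only wells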
CYP2C9 inh – blocks human cytochrome P450 2C9; P11712; CYP2C9 Supersomes, luciferin-H conversion, luminescence; inhibition, % at 5 µM; 20% of 96,000 active; AID 777;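 active = blocking of liver enzyme CYP2C9 beyond about 50% at 5 µM, limit read from the data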
* hit, by the source's call; · = no result given.

SMILES | CYP2C19 inhib | EphB4 ephrin blk | CYP2C19 act | CYP2C9 act | CYP2C9 inh
COc1ccccc1CCNC(=O)c1ccc(C)o1 | 68* | · | 0.3 | 1.1 | -11
CCSc1nc2ccccc2n1CC(N)=O | · | -5 | · | · | ·
Cc1ccc(-n2nnc3c(SCC(=O)N4CCN(c5ccccc5)CC4)ncnc32)cc1 | · | -11 | · | · | ·
Cc1cc(C)n(C(C[N+](=O)[O-])c2ccc(Cl)cc2)n1 (stereo not given) | 76* | 3 | 0.2 | 0.4 | 58*
Cc1cc(C)c(NC(=O)CSc2nnc(-c3ccncc3)n2Cc2ccco2)c(C)c1 | 27 | -6 | 0.7 | 0.6 | 38
COc1ccccc1NC(=O)c1cn(C)c(=O)c2cc(OC)c(OC)cc12 | 1 | -5 | 1 | 0.7 | 28
CCn1ncc(CNC(=O)CCSc2nc(-c3ccco3)cc(C(F)(F)F)n2)c1C | · | 3 | · | · | ·
CCn1c(SCc2ccccc2)nnc1-c1ccc(S(=O)(=O)N2CCCCC2)cc1 | 30 | 5 | 0.7 | 0.7 | 35
c1cc2c(cc1-c1cnc3n1CCC3)OCCO2 | -3 | -2 | 1 | 1 | -2
COc1cccc(-c2nc(NCc3ccco3)c3ccccc3n2)c1O | · | -10 | · | · | ·
O=C(CN(Cc1ccccc1F)C(=O)Cn1nnc(-c2cccs2)n1)NCC1CCCO1 (stereo not given) | 68* | -7 | 0.3 | 0.4 | 63*
COC(=O)c1ccccc1NC(=O)C1CC(=O)N(c2ccc(F)cc2)C1 (stereo not given) | 84* | 7 | 0.2 | 0.4 | 64*
Cc1ccc(C(=O)N/C(=C\c2cccs2)C(=O)NCCc2c[nH]c3ccccc23)cc1C | 21 | 2 | 0.8 | 0.7 | 35
Cc1ccc(S(=O)(=O)N2CC3(C)CN(S(=O)(=O)c4ccc(C)cc4)CC(C)(C2)C3)cc1 | 13 | -7 | 0.9 | 0.7 | 32
CC(C)(C)c1ccc(NC(=O)COC(=O)C2=COCCO2)cc1 | 25 | 10 | 0.7 | 0.5 | 46
O=C(CN1C(=O)CCS(=O)(=O)c2ccccc21)NCc1ccc2c(c1)OCO2 | 90* | · | 0.1 | 1 | 2
O=C(Nc1nc(-c2cccs2)cs1)c1ccc(S(=O)(=O)N2CCCCC2)cc1 | 39 | 1 | 0.6 | 0.4 | 60*
COc1ccc(C(CC(=O)c2ccc(O)cc2)S(=O)(=O)c2ccc(C)cc2)cc1 (stereo not given) | 71* | 1 | 0.3 | 0.1 | 88*
Cc1ccc(/C=C(\C#N)C(=O)Nc2c(C)cccc2C)s1 | 13 | -3 | 0.9 | 0.4 | 64*
COc1ccc2[nH]cc(C(O)CN3CCC(C(N)=O)CC3)c2c1 (stereo not given) | -8 | -7 | 1.1 | 1 | 2
Cc1ccc(Cn2ccc(NC(=O)c3cc(C)on3)n2)cc1 | 70* | -4 | 0.3 | 0.4 | 62*
COc1ccc2cc(CN(Cc3cccnc3)Cc3nnnn3Cc3ccccc3)c(=O)[nH]c2c1 | 93* | 0 | 0.1 | 0.1 | 90*
CN(Cc1nc(-c2ccncc2)no1)S(=O)(=O)c1ccc(Br)cc1 | 89* | -6 | 0.1 | 0.1 | 93*
CCn1c(C(O)c2ccc3c(c2)OCO3)nc2ccccc21 (stereo not given) | 98* | -1 | 0 | 0.5 | 46
COC(=O)c1ccc(CSc2nc3c(c(=O)n2-c2ccccc2)SCC3)o1 | 48 | · | 0.5 | 0.1 | 86*
SMILES | CYP2C19 inhib | EphB4 ephrin blk | CYP2C19 act | CYP2C9 act | CYP2C9 inh
COc1ccccc1-n1c(C)nnc1SCC(=O)NCc1ccccc1 | · | -1 | · | · | ·
CC(C)c1c(O)nc(SCC(=O)Nc2ccc3c(c2)CCC3)[nH]c1=O | 8 | · | 0.9 | 0.8 | 22
COc1cc(C)c(Cl)cc1S(=O)(=O)NCCN1CCOCC1 | 83* | -3 | 0.2 | 1.2 | -16
O=C1c2ccccc2C(Nc2ccc(-c3nc4ccccc4[nH]3)cc2)N1Cc1ccco1 (stereo not given) | 73* | 1 | 0.3 | 0.1 | 87*
Cc1nc(C(=O)Nc2ccccc2Cl)cc2c1[nH]c1ccccc12 | -3 | 0 | 1 | 0.8 | 21
O=C(O)CC(C(=O)O)N1C(=O)/C(=C/c2ccc(-c3nc4ccccc4s3)o2)SC1=S (stereo not given) | -4 | -14 | 1 | 1.1 | -11
O=C(NCc1ccccc1)c1noc2c1CCCC2 | 2 | · | 1 | 1.1 | -5
O=C(NCc1cccnc1)c1cccc2c1C(=O)N(Cc1cccnc1)C2 | 76* | 7 | 0.2 | 0.5 | 46
CCS(=O)(=O)Nc1ccc2c(c1)N(C(C)=O)c1ccccc1CC2 | 25 | -9 | 0.7 | 0.3 | 70*
CCOc1ccccc1NC1=C(Cl)C(=O)N(Cc2ccccc2)C1=O | 52* | 3 | 0.5 | 0.3 | 70*
CCCCC(c1nnnn1CCOC)N1CCN(C(=O)c2ccco2)CC1 (stereo not given) | 80* | · | 0.2 | 0.4 | 55*
C#CC(CO)N(CCN(Cc1ccccc1)C(C#C)CO)Cc1ccccc1 (stereo not given) | 100* | -10 | 0 | 0.1 | 95*
Cn1nnnc1SCC(=O)Nc1ccccn1 | 44 | 0 | 0.6 | 0.6 | 41
CN(c1ccccc1C(=O)O)S(=O)(=O)c1ccc2c3c(cccc13)C(=O)N2 | · | 3 | · | · | ·
COCCCNC(NC(=O)c1ccc(Cl)cc1)C(Cl)(Cl)Cl (stereo not given) | 43 | -3 | 0.6 | 0.7 | 25
CCc1cc2ccccc2nc1SCC(=O)Nc1cc(C)on1 | 5 | -6 | 1 | 1.2 | -16
O=C1c2ccccc2NC(c2ccc3c(c2)OCO3)N1O (stereo not given) | 17 | -3 | 0.8 | 0.8 | 16
CCN(Cc1cc2cc(C)ccc2[nH]c1=O)C(=O)c1cccc(OC)c1 | 18 | 6 | 0.8 | 0.8 | 21
O=C(CC(NS(=O)(=O)c1ccc(Cl)cc1)c1ccco1)NCc1cccnc1 (stereo not given) | 88* | 2 | 0.1 | 0.3 | 70*
Cc1ccc(C(c2nnnn2CCc2ccccc2)N2CCSCC2)cc1 (stereo not given) | 25 | -1 | 0.7 | 0.9 | 8
CCN(CC)S(=O)(=O)c1ccc(NC(=O)Cn2c(=O)oc3ccccc32)cc1 | 23 | 6 | 0.8 | 0.5 | 48
COc1ccc(C2CC(C(F)(F)F)n3nc(C(N)=O)c(Cl)c3N2)cc1OC (stereo not given) | 15 | 7 | 0.9 | 0.4 | 58*
O=C(CCn1cccc1)N1CCc2ccccc21 | 52* | · | 0.5 | 1 | -5
CC(=O)Cn1cnc2sc(-c3ccccc3)cc2c1=O | 31 | 4 | 0.7 | 0.7 | 29
Cc1cc(Oc2ccccc2)nc(-c2ccccc2)n1 | 18 | -5 | 0.8 | 0.8 | 16
Cc1ccc(C(=O)CSc2nnc(-c3c[nH]c4ccccc34)o2)cc1 | 38 | -4 | 0.6 | 0.5 | 53*
CCCCC1(C)NC(=O)c2c(C)sc(C(=O)OCC)c2N1 (stereo not given) | 30 | 0 | 0.7 | 0.1 | 94*

Screening results deposited in PubChem by several laboratories.
